Sampled rows, rich in hits. Any-hit rate of the full collection: about 10%.
NS1 function inh – blocks influenza NS1 protein function; Potency, µM (series often up to 46.1 µM), for the others: at the top dose activity, positive = more growth; 270,000 compounds, 0.4% hits; AID 2326; note: potency is the fitted concentration of half-maximal effect; actives are rising curves; nearly all actives have a fitted effect of over 50% in size
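OD600 was taken as the measure of yeast growth restored by compound in an NS1-expressing S. cerevisiae strain. Cells had been washed out of glucose medium and diluted 1:100 into galactose -URA medium, pH 6.0.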
Pf growth 48h – inhibits P. falciparum growth in the first generation, 48 h | P. falciparum luciferase growth in erythrocytes, 48 h | Potency, µM (titrated, usually from 28.7 µM), for inactives: at the highest dose activity change, negative = inhibition, usual class: inhibitors | 310,000 compounds, 5.9% hits | AID 504832; active = well fitted inhibition curve with a large enough effect; inconclusive = small, poorly fitted or top-dose-only effect, or another doubt; inactive = no such curve, though single readings can be large or run the other way; note: potency is the fitted concentration of half-maximal effect; % is set by controls: 0 for no effect and ±100 for the full control effect
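Parasite viability was followed by luminescence of a genomically integrated firefly luciferase. Cultures held 0.1% parasitemia at 2% hematocrit (final), incubated under 5% CO2 at 37 C.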
Pf growth 96h – P. falciparum growth inhibition at 96 hours | Potency, µM (top dose mostly 28.7 µM), for inactives: at the highest dose activity change, negative = inhibition, usual class: inhibitors | 320,000 compounds, 6.9% hits | P. falciparum luciferase reporter growth, 96 h; active = well fitted inhibition curve with a large enough effect; inconclusive = small, poorly fitted or top-dose-only effect, or another doubt; inactive = no such curve, though single readings can be large or run the other way; note: potency is the fitted concentration of half-maximal effect; % is set by controls: 0 for no effect and ±100 for the full control effect
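P. falciparum expressing integrated firefly luciferase grown in erythrocytes (2% hematocrit, 0.05% parasitemia final) with compounds for 96 hours at 37 C, 5% CO2. Growth inhibition read as loss of luminescence after adding luciferase detection reagent.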
SARS PLP yeast – SARS-CoV PLP inhibition in yeast | S. cerevisiae expressing SARS-CoV PLpro, growth rescue | Potency, µM (top dose mostly 32.9 µM), for inactives: at the top dose activity, positive = growth rescue, hits mostly activators | 330,000 compounds, 0.19% hits; note: potency is the fitted concentration of half-maximal effect; 0% is about no effect; nearly all actives have a fitted effect of over 55% in size
NS1 inh valid – validation of influenza NS1 protein function inhibitors; shares compounds with NS1 function inh; influenza NS1 function cell assay, 15-point titration; activity change, negative = inhibition, % at 32.9 µM; 1,400 tested, under 10 active; AID 492980; note: 0% is about no effect
PR8 titer – influenza virus titer reduction, NS1 project; virus titer (log TCID50), log10 TCID50 at 5 µM; MDCK infected influenza A/PR/8/34, virus titer TCID50; stronger effect = lower value; shares compounds with NS1 function inh; 95 compounds, 30% hits; call rule not given here
An asterisk follows results filed as active; ? = inconclusive; · = no result given. Unless noted, calls come from the whole dose curve.

SMILES | NS1 function inh | Pf growth 48h | Pf growth 96h | SARS PLP yeast | NS1 inh valid | others
Cn1cc(C(=O)N2CCN(C(=O)c3ccco3)CC2)c2c3ccccc3n(C)c2c1=O | 4µM* | 6% | 0% | 1% | -7
COc1ccc(S(=O)(=O)N2CCC(N3CCCCC3)CC2)cc1 | 1.1µM* | 57% | 46% | 15% | 11
COc1ccc(OC)c(S(=O)(=O)N2CCC(C(=O)NC3CC3)CC2)c1 | 3% | 4% | 30% | 0% | ·
CCCNC(=S)N(Cc1ccccc1)Cc1nc2ccccc2c(=O)[nH]1 | -4% | -12% | ? | 7% | ·
O=C(NCCc1ccc(F)cc1)C(=O)Nc1cc2c3c(c1)CC(=O)N3CCC2 | · | ? | ? | -1% | ·
O=C(C[C@H]1C[C@H](C(=O)N2CCCCC2)[C@@]2(CCc3ccccc3)c3[nH]c4ccc(Cl)cc4c3CCN2C1=O)NCc1cccc(C(F)(F)F)c1 | · | · | · | 6% | ·
CCCn1c(C)cc(C(=O)CSc2nc3ccccc3c(=O)n2Cc2ccco2)c1C | 8.9µM* | 30% | ? | 13% | -15
CCOc1ccc(-c2c(C#N)c(N)nc3sc(C(=O)c4ccccc4)c(N)c23)cc1 | -3% | -7% | ? | -2% | ·
CCC1(CC)NC(=O)N(CC(=O)OCn2nnc3ccccc3c2=O)C1=O | 7.1µM* | · | 58% | 7% | 3
O=C(NC1CCS(=O)(=O)C1)c1cccc(S(=O)(=O)N2CCCCC2)c1 (configuration not stated) | -1% | -13% | · | -1% | ·
CC(=O)N1c2ccc3ccccc3c2C(C)CC12CCCCC2 (configuration not stated) | -49% | · | · | -21% | ·
Nc1nc(CCl)nc(Nc2ccccc2)n1 | · | -29% | -55% | -5% | ·
O=C(N/N=C1\CC2CC=CC12)c1ccc(COc2ccccc2)cc1 (configuration not stated) | 5.6µM* | -17% | ? | -2% | -16
Cc1onc(-c2ccccc2)c1C(=O)Nc1nnc(N(C)Cc2ccccc2)s1 | 7.9µM* | · | -23% | 3% | 13
CCCCc1n[nH]c2c1/C(=N/O)CC(c1ccccc1)C2 (configuration not stated) | ? | -11% | -11% | 5% | 8
COc1cc(/C=C2\SC(=S)N(Nc3ncc(C(F)(F)F)cc3Cl)C2=O)ccc1O | 4µM* | · | ? | -33% | 17
CCSc1nc2ccccc2c(=O)n1-c1c(C)n(C)n(-c2ccccc2)c1=O | · | -26% | 9% | 0% | ·
Cc1ccccc1S(=O)(=O)Cc1ccc(C(=O)NCc2ccccc2)o1 | 1% | 7% | ? | -2% | ·
Cc1cccc(CN(CC(=O)N/N=C/c2cccs2)S(=O)(=O)c2ccc(Cl)cc2)c1 | 8.9µM* | -1% | ? | -2% | -32
CN(CCC1CCOCC1)C(=O)C1CCC(=O)N(CCc2ccccc2)C1 (configuration not stated) | 12% | 5% | 0% | -1% | ·
Cc1cc2cc(CN3C(=O)c4ccccc4C3=O)ccc2[nH]1 | ? | -1% | ? | 29% | 21
O=C(O)CSc1cnc2ccccc2n1 | 16µM* | · | -5% | 8% | 7
COc1ccc(-c2nnn(CC(=O)NCCc3ccc(OC)c(OC)c3)n2)cc1 | -1% | -7% | 49% | -1% | ·
O=C(NCCSc1c(-c2ccccc2)[nH]c2ccccc12)c1cc2ccccc2oc1=O | 11µM* | -16% | -28% | -9% | -3
CCOCCCNS(=O)(=O)c1ccc(NC(=O)Cc2c(F)cccc2Cl)cc1 | ? | ? | 1% | 1% | -14 | PR8 titer=8.3
SMILES | NS1 function inh | Pf growth 48h | Pf growth 96h | SARS PLP yeast | NS1 inh valid | others
COCCn1c(-c2cccc(Br)c2)nc2c(c(=O)c3ccccc3n2C)c1=O | -1% | ? | ? | 0% | ·
O=C(Cc1c(F)cccc1Cl)OCN1C(=O)c2ccccc2C1=O | 2.2µM* | 2% | 80% | 9% | -6
CCOC(=O)c1c(C)[nH]c(C(=O)N/N=C/c2cccc(OC)c2)c1C | 5% | -7% | -25% | 0% | ·
COc1ccc(F)cc1C(=O)C1CCCN(Cc2cn(C)c3ccccc23)C1 (configuration not stated) | -3% | ? | 34% | 0% | ·
C[C@@](Cc1ccccc1)(NC(=O)CN)c1ccccc1 | · | 6% | -18% | · | ·
Cc1ccc(N(CC(=O)NN=C2CCN(C)CC2)S(=O)(=O)c2ccccc2)c(C)c1 | 4.5µM* | -7% | 44% | 4% | 27
CCCn1c(SCC(=O)N2CCc3ccccc3C2)nc2c1c(=O)n(C)c(=O)n2C | -7% | -22% | -1% | 2% | ·
Cc1cccc(C(=O)NCCCNC(=O)c2cccnc2)c1 | 5% | 18% | 7% | 1% | ·
COC(=O)C(NC(C)=O)(Nc1nc2ccc(C)cc2s1)C(F)(F)F (configuration not stated) | 8.9µM* | · | -9% | 22% | -5
O=C(NCc1ccc(F)cc1)N[C@@H](Cc1ccccc1)C(=O)O | 1µM* | 20% | ? | 6% | 22
COCCN1CCn2c(nc3cc(NC(=O)c4ccc(OC)cc4)ccc32)C1 | 13µM* | ? | · | ? | 13 | PR8 titer=8.3
COCCN1CCn2c(nc3cc(NC(=O)Cn4nc(C)c5ccccc5c4=O)ccc32)C1 | ? | -10% | -4% | -5% | 7
COc1ccccc1OCCn1cc(/C=C(\C#N)C(=O)NCc2cccs2)c2ccccc21 | 4% | ? | 5% | -13% | ·
COc1ccccc1/C=N/NC(=O)c1nnn(-c2nonc2N)c1-c1cccs1 | 2.2µM* | 8% | 105% | 7% | 19
COc1ccccc1NC(=O)C(C)OC(=O)CCCc1c[nH]c2ccccc12 (configuration not stated) | · | -18% | 0% | 0% | ·
Cc1cc(C)c(-c2cc(NC(=O)COC(=O)c3ccc(CO)cc3)n(-c3ccccc3)n2)cc1C | 11µM* | ? | ? | 0% | -14
Clc1ccc(/C=C/c2nc3ccccc3[nH]2)c(Cl)c1 | -165% | 9% | -70% | -46% | ·
NC(=O)c1ccc(NC(=O)COC(=O)CCN2C(=O)c3ccccc3C2=O)cc1 | · | · | · | 6% | ·
CC(=O)N/C(=C\c1ccccc1)C(=O)OCc1ccc(F)cc1 | 17% | -17% | -33% | 6% | ·
CCCOc1ccc(-c2cnc(SCC(N)=O)nc2N)cc1 | 8.9µM* | 1% | · | -1% | 11
CN(/N=C\c1ccc(O)c(O)c1)c1nc(-c2ccccc2)cc(-c2ccccc2)n1 | 8.9µM* | 10µM* | ? | -53% | ?
CC1=NN(c2ccc(C(=O)OC(C)C)cc2)C(=O)/C1=C\C=C\c1ccco1 | 11µM* | 2.9µM* | ? | ? | 3
O=C(N=C1SCC(=O)N1c1ccccc1Cl)c1ccco1 | 11µM* | 154% | 213% | -5% | 26
O=C(N/N=C/C=C/c1ccccc1[N+](=O)[O-])c1cc(-c2ccccc2)n[nH]1 | 2.2µM* | ? | ? | ? | 10

Screening data from PubChem BioAssay.
